“And” between values parts separate entries of the source, which are not always exact repeats. Equal values may be shown once. Records with an inconclusive call do not appear. Some compounds were tested as several samples or in several runs, with calls that do not always agree. The source made the active and inactive calls. The calls were made as follows, unless noted: active = hit-call score of the fitted dose curve at least 0.9, where 1 is the maximum; inactive = score below 0.9.
Columns and labels:
[1] = ATG_PXRE_CIS: Attagene CIS-FACTORIAL HepG2 Assay for human Pregnane X Receptor Element (PXRE) (AID 2282957); conditions: HepG2 Attagene CIS-FACTORIAL PXRE reporter, mRNA; actives raise or lower the signal
Procedure, shortened: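 Multiplexed cis-reporter assay in transiently transfected human HepG2 cells; 24 h chemical exposure. Reporter transcripts quantified by RT-PCR with fluorescent labeling and capillary electrophoresis.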

[2] = ATG_PPRE_CIS: Attagene CIS-FACTORIAL HepG2 Assay for human Peroxisome Proliferator-activated Response Element (PPRE) (AID 2282958); conditions: HepG2 PPRE cis-element reporter, Attagene transcription factor profiling; actives raise or lower the signal
Procedure, shortened: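 DMSO served as negative control and baseline for bidirectional curve fitting. Signal came from PPRE-regulated reporter mRNA in HepG2 cells, measured 24 h post-dosing by RT-PCR, 6-FAM primer extension and capillary electrophoresis.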

[3] = ATG_RORE_CIS: Attagene CIS-FACTORIAL HepG2 Assay for human RAR-related Orphan Receptor Element (RORE) (AID 2282959); conditions: HepG2 Attagene cis-factorial RORE reporter, mRNA; actives raise or lower the signal
Procedure, shortened: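 Transfect HepG2 with MRTUs; treat 24 h; extract RNA; RT with oligo(dT); PCR with reporter-specific primers; 6-FAM primer extension; HpaI digest 2 h at 37 C; capillary electrophoresis. Fit vs DMSO, bidirectional.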

[4] = ATG_Sox_CIS: Attagene CIS-FACTORIAL HepG2 Assay for human SRY-box transcription factor (SOX) (AID 2282960); conditions: HepG2 Attagene cis-factorial SOX reporter, mRNA; actives raise or lower the signal
Procedure, shortened: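 Fluorescence-labelled cDNA fragments from reporter transcripts, sized by CE, give the signal. Cells: HepG2, transiently transfected with cis-regulated reporter units. Exposure 24 h; DMSO negative control; bidirectional curve fitting.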

[5] = biological target: Transcription factor Sp1 (Homo sapiens) (UniProt P08047); assay: ATG_Sp1_CIS: Attagene CIS-FACTORIAL HepG2 Assay for human Specificity Protein 1 (Sp1) (AID 2282961); conditions: HepG2 Sp1 cis-reporter transcription, actives raise or lower the signal
Procedure, shortened: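 Chemicals are dosed onto HepG2 cells transfected with multiple cis-promoter reporter constructs, and after 24 h reporter RNA is reverse-transcribed, PCR-amplified and resolved by capillary electrophoresis for fluorescence quantitation; activity is scored up or down against DMSO.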

[6] = biological target: Signal transducer and activator of transcription 3 (Homo sapiens) (UniProt P40763); assay: ATG_STAT3_CIS: Attagene CIS-FACTORIAL HepG2 Assay for human Signal Transducer and Activator of Transcription 3 (STAT3) (AID 2282963); conditions: HepG2, Attagene cis-factorial STAT3 reporter transcription; actives raise or lower the signal
Procedure, shortened: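 Transcript-level reporter assay. HepG2 transient MRTU transfection, 24 h exposure, fluorescence detection after RT-PCR and CE; DMSO baseline.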

[7] = ATG_TA_CIS: Attagene CIS-FACTORIAL HepG2 Assay for human TA Basal Promoter (AID 2282964); conditions: HepG2 Attagene CIS-factorial TA basal promoter reporter; actives raise or lower the signal
Procedure, shortened: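 Steps: transfect HepG2 with MRTUs; dose 24 h; isolate RNA, DNase-treat, reverse-transcribe; PCR and FAM-label reporter cDNA; digest with HpaI 2h at 37 C; run capillary electrophoresis. Activity fitted both directions against DMSO.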

[8] = ATG_TCF_b_cat_CIS: Attagene CIS-FACTORIAL HepG2 Assay for human T-Cell-Factor with beta-catenin (TCF/b-cat) (AID 2282965); conditions: HepG2 TCF/beta-catenin cis-reporter transcription, actives raise or lower the signal
Procedure, shortened: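 Using capillary electrophoresis as the read-out, labelled reporter cDNA fragments from transiently transfected HepG2 were sized and quantified. Exposure lasted 24 hours; activity in either direction was referenced to DMSO.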

[9] = ATG_TAL_CIS: Attagene CIS-FACTORIAL HepG2 Assay for human TAL Basal Promoter (AID 2282966); conditions: HepG2 Attagene cis-factorial TAL promoter reporter; actives raise or lower the signal;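 also: background control endpoint measuring basal TAL promoter reporter mRNA not a specific factor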
Procedure, shortened: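 Steps: transfect HepG2 with multiple reporter transcription units; dose 24 h; isolate RNA, reverse-transcribe, PCR-amplify, label with 6-FAM, digest with HpaI; resolve by capillary electrophoresis. Bidirectional fitting against DMSO baseline.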

[10] = ATG_TGFb_CIS: Attagene CIS-FACTORIAL HepG2 Assay for human Transforming Growth Factor (TGF) (AID 2282967); conditions: HepG2 Attagene CIS TGFb reporter, mRNA transcription; actives raise or lower the signal
Procedure, shortened: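 Cells were dosed for 24 hours, after which total RNA was reverse-transcribed and reporter sequences amplified, labeled and sized by capillary electrophoresis. Activity was fitted in both directions against DMSO.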

[11] = biological target: Estrogen receptor (Homo sapiens) (UniProt P03372); assay: ATG_ERa_TRANS: Attagene TRANS-FACTORIAL HepG2 Assay for human Estrogen Receptor alpha (ERa) (AID 2282970; active = hit-call score of the fitted dose curve at least 0.9, where 1 is the maximum); conditions: HepG2 Attagene TRANS ERa GAL4 reporter, mRNA
Procedure, shortened: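 Multiplexed cell-based reporter format in HepG2: chimeric ERa-Gal4 protein drives GAL4-UAS reporter transcription. Fluorescent reporter mRNA quantified by capillary electrophoresis 24 hours after dosing; endpoint fitted as signal gain against DMSO.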

[12] = biological target: X-box-binding protein 1 (Homo sapiens) (UniProt P17861); assay: ATG_Xbp1_CIS: Attagene CIS-FACTORIAL HepG2 Assay for human X-box Binding Protein 1 (XBP1) (AID 2282972); conditions: HepG2 XBP1 cis-element reporter, Attagene multiplex; actives raise or lower the signal
Procedure, shortened: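 HepG2 cells transiently transfected with cis-regulated multiple reporter transcription units; endogenous transcription factor activity measured 24 hours after chemical dosing. Reporter mRNA quantified by RT-PCR, 6-FAM primer extension, HpaI digestion and capillary electrophoresis; bidirectional fitting versus DMSO.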

[13] = ATG_M_19_TRANS: Attagene TRANS-FACTORIAL HepG2 Assay for M19 Transcription Factor (Internal Marker) (AID 2282974; active = hit-call score of the fitted dose curve at least 0.9, where 1 is the maximum); conditions: HepG2 Attagene TRANS-FACTORIAL M19 internal marker reporter
Procedure, shortened: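 Multiplexed TRANS format: HepG2 liver cells bearing transient GAL4-UAS reporter units, chemical treatment 24 h, reporter transcripts quantified by RT-PCR plus capillary electrophoresis. DMSO defines baseline.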

[14] = ATG_GAL4_TRANS: Attagene TRANS-FACTORIAL HepG2 Assay for GAL4 (Internal Marker) (AID 2282976; active = hit-call score of the fitted dose curve at least 0.9, where 1 is the maximum); conditions: HepG2 Attagene TRANS GAL4 internal marker reporter
Procedure, shortened: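 Liver HepG2 line bearing multiplexed GAL4-UAS reporter constructs; 24 h chemical treatment. Transcripts were quantified as fluorescent fragments on capillary electrophoresis after RT-PCR and HpaI cut, with activity fitted upward from DMSO.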

[15] = biological target: Glucocorticoid receptor (Homo sapiens) (UniProt P04150); assay: ATG_GR_TRANS: Attagene TRANS-FACTORIAL HepG2 Assay for human Glucocorticoid Receptor (GR) (AID 2282978; active = hit-call score of the fitted dose curve at least 0.9, where 1 is the maximum;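 also: activators score as hits since higher reporter transcript over DMSO is fitted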); conditions: HepG2 Attagene TRANS GR reporter, mRNA transcription
Procedure, shortened: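 Transiently transfected HepG2 cells express chimeric NR-GAL4 proteins acting on GAL4-UAS reporter units. Compounds are applied for 24 h. mRNA induction over DMSO is measured by capillary electrophoresis.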

[16] = ATG_SREBP_CIS: Attagene CIS-FACTORIAL HepG2 Assay for human Sterol Regulatory Element Binding (SREBP) (AID 2282962); conditions: HepG2 Attagene cis-factorial SREBP reporter, mRNA; actives raise or lower the signal
Procedure, shortened: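 HepG2 cells transiently transfected with multiplexed cis-element reporter units report endogenous transcription factor activity. After 24 h of chemical exposure, reporter mRNA was quantified by RT-PCR, 6-FAM labelling, HpaI digestion and capillary electrophoresis; bidirectional fits used DMSO as baseline.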

[17] = ATG_VDRE_CIS: Attagene CIS-FACTORIAL HepG2 Assay for human Vitamin D Receptor Element (VDRE) (AID 2282968); conditions: HepG2 VDRE cis-reporter transcription, actives raise or lower the signal
Procedure, shortened: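 RT-PCR/CE readout of reporter mRNA; HepG2, transient transfection, 24 h dosing; DMSO baseline; bidirectional analysis.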

[18] = biological target: Nuclear receptor subfamily 1 group I member 3 (Homo sapiens) (UniProt Q14994); assay: ATG_CAR_TRANS: Attagene TRANS-FACTORIAL HepG2 Assay for human Constitutive Androstane Receptor (CAR) (AID 2282969; active = hit-call score of the fitted dose curve at least 0.9, where 1 is the maximum;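 also: activators raise reporter mRNA above DMSO so AC50 marks induction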); conditions: HepG2 Attagene TRANS-FACTORIAL CAR reporter
Procedure, shortened: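 HepG2 cells transiently transfected with multiplexed GAL4-UAS reporter units expressing chimeric NR-Gal4 proteins; compound exposure 24 h. Reporter mRNA measured by RT-PCR, 6-FAM labelling, HpaI digestion and capillary electrophoresis; gain-of-signal fitted against DMSO baseline.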

[19] = biological target: Steroid hormone receptor ERR1 (Homo sapiens) (UniProt P11474); assay: ATG_ERRa_TRANS: Attagene TRANS-FACTORIAL HepG2 Assay for human Estrogen-Related Receptor alpha (ERRa) (AID 2282971; active = hit-call score of the fitted dose curve at least 0.9, where 1 is the maximum); conditions: HepG2 Attagene TRANS reporter, ERRa transactivation
Procedure, shortened: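 Signal gain relative to DMSO for an ERRa-Gal4 chimeric receptor, read as reporter mRNA by RT-PCR/capillary electrophoresis. Human HepG2 liver cells, transient multiplex reporter transfection, 24 h chemical exposure.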

[20] = biological target: Estrogen-related receptor gamma (Homo sapiens) (UniProt P62508); assay: ATG_ERRg_TRANS: Attagene TRANS-FACTORIAL HepG2 Assay for human Estrogen-Related Receptor gamma (ERRg) (AID 2282977; active = hit-call score of the fitted dose curve at least 0.9, where 1 is the maximum;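 also: hits increase reporter signal over DMSO so potencies reflect activators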); conditions: HepG2 Attagene TRANS reporter, ERRg transactivation
Procedure, shortened: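 Transfect HepG2 with multiple GAL4-UAS reporter transcription units; dose chemicals 24 h; isolate RNA, reverse-transcribe with oligo(dT), PCR-amplify, label with 6-FAM, digest with HpaI; size fragments by capillary electrophoresis. DMSO serves as negative control.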

Measured: AC50

Chain of Glucocorticoid receptor (Homo sapiens) (P04150 whole entry, looked up, the tested form may be a part): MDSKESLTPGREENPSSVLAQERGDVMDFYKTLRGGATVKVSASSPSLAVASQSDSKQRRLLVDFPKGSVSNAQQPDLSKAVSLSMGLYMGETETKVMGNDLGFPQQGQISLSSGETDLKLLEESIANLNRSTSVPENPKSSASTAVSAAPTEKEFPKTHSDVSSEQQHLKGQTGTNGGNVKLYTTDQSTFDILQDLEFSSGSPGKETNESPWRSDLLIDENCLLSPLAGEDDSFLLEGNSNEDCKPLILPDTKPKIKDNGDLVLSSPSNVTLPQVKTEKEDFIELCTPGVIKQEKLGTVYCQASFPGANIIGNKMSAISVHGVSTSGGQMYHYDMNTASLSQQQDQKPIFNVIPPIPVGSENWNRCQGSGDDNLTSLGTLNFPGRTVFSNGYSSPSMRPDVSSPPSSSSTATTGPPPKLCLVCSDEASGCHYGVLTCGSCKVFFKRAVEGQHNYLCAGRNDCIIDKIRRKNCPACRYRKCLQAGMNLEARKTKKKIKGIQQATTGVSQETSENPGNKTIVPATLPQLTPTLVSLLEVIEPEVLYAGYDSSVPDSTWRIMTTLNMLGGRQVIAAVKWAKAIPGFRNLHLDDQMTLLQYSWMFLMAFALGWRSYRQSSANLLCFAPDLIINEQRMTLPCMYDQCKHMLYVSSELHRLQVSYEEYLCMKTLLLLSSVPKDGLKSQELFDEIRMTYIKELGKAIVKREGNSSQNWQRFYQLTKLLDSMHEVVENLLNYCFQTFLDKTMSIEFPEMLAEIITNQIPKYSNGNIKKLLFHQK
Chain of X-box-binding protein 1 (Homo sapiens) (P17861 whole entry, looked up): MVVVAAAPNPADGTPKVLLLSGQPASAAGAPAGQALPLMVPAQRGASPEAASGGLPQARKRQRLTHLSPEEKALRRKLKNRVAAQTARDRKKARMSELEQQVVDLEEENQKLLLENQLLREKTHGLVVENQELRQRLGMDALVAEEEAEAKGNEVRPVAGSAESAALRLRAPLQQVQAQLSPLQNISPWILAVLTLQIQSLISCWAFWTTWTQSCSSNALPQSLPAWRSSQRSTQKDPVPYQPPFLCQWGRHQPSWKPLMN
Chain of Estrogen receptor (Homo sapiens) (P03372 whole entry, looked up, the tested form may be a part): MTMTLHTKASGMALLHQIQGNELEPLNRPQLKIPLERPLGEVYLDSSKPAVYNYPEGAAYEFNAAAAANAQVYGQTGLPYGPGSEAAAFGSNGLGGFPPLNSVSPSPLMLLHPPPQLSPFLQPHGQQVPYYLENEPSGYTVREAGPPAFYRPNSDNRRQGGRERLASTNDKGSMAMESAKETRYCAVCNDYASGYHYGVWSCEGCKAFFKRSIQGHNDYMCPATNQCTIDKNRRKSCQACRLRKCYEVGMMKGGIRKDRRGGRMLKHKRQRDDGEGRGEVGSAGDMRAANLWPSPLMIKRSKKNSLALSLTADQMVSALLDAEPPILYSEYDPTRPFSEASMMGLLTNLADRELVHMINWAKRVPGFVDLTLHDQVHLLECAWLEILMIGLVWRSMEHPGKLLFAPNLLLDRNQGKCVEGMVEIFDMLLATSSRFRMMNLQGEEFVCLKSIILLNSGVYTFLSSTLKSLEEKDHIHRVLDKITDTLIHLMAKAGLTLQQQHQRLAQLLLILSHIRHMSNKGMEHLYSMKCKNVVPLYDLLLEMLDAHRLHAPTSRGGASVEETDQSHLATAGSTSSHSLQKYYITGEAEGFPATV
Chain of Transcription factor Sp1 (Homo sapiens) (P08047 whole entry, looked up): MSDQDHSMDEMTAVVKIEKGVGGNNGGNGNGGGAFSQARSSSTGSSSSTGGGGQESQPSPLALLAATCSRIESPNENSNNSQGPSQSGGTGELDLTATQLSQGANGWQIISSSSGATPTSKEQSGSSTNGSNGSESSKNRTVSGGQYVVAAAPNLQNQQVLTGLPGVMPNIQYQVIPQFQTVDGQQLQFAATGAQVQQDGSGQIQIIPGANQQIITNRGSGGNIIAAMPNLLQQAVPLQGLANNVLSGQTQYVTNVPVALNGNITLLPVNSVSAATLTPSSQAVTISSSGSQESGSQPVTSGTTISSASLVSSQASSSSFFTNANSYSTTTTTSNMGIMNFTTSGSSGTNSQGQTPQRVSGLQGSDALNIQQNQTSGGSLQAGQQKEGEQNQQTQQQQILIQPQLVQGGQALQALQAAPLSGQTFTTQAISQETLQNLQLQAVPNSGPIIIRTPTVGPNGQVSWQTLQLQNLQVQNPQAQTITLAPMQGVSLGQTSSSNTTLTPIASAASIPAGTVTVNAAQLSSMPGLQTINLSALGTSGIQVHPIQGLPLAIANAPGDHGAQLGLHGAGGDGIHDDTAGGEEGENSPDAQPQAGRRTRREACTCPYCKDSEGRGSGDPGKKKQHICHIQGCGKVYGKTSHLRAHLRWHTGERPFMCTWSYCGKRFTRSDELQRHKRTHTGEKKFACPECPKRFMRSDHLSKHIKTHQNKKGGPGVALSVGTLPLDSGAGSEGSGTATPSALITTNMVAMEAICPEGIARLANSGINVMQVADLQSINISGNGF
Chain of Signal transducer and activator of transcription 3 (Homo sapiens) (P40763 whole entry, looked up): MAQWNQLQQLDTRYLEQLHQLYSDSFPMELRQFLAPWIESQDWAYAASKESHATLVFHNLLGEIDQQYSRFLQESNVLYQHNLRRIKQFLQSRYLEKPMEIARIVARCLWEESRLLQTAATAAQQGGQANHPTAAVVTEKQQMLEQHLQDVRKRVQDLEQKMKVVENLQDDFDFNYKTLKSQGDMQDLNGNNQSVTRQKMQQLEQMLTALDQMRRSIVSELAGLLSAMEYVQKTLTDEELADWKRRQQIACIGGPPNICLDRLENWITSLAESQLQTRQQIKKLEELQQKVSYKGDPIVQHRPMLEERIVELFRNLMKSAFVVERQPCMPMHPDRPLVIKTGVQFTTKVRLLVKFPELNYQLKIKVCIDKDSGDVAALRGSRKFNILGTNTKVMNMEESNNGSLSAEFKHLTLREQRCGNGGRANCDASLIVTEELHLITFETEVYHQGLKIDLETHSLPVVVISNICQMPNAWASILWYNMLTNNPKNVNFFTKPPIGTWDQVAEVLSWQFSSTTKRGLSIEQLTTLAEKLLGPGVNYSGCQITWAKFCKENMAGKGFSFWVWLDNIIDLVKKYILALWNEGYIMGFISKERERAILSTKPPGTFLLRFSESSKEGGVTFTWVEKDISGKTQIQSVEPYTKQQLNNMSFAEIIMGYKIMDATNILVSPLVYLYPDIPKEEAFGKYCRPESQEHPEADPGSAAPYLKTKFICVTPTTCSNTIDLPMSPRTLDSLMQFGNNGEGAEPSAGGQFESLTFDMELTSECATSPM
Chain of Nuclear receptor subfamily 1 group I member 3 (Homo sapiens) (Q14994 whole entry, looked up, the tested form may be a part): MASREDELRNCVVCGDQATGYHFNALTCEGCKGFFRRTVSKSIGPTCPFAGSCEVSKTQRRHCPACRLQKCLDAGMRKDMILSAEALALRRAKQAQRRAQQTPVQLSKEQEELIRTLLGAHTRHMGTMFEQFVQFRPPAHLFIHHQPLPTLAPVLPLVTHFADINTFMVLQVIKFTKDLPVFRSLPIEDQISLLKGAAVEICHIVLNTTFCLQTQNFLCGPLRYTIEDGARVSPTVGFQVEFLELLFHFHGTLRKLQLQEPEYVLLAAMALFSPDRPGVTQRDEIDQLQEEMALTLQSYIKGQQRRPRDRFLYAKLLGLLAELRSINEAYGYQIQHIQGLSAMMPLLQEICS
Chain of Steroid hormone receptor ERR1 (Homo sapiens) (P11474 whole entry, looked up, the tested form may be a part): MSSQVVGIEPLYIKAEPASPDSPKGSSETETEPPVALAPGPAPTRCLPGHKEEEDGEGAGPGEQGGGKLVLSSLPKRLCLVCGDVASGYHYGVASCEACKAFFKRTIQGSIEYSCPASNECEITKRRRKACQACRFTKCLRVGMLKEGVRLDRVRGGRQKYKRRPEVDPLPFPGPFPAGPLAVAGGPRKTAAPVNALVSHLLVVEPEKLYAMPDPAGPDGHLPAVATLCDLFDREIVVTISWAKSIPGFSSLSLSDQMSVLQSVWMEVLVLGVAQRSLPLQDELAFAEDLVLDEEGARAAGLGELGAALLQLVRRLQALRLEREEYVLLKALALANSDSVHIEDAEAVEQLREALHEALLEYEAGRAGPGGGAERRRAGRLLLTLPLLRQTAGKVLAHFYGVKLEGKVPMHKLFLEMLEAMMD
Chain of Estrogen-related receptor gamma (Homo sapiens) (P62508 whole entry, looked up, the tested form may be a part): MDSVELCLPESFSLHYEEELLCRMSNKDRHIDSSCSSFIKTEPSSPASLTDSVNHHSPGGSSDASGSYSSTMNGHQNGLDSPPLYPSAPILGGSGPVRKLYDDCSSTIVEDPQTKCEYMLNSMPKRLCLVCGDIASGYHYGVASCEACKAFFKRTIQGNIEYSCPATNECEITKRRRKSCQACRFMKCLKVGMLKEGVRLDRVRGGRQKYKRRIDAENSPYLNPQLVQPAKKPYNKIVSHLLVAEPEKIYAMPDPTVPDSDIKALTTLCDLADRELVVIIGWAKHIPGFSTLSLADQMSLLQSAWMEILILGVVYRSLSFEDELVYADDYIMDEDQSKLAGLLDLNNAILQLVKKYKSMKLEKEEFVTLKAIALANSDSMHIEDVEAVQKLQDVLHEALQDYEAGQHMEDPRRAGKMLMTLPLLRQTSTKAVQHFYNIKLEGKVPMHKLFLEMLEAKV

O=P(O)(O)CCC(F)(F)C(F)(F)C(F)(F)C(F)(F)C(F)(F)C(F)(F)C(F)(F)C(F)(F)F
not listed: [16] | [17] | [18] | [19] | [20]
inactive: all other assays above

CCCCCCCCCCCC[N+](C)(C)Cc1ccccc1
inactive: [1] | [2] | [3] | [4] | [16] | [6] | [7] | [8] | [9] | [10] | [12] | [13] | [15]
active: [7] 17.7 µM | [12] 11.1 µM | [13] 168 µM

CC=O
not listed: [5] | [11] | [17] | [18] | [19] | [20]
inactive: all other assays above

CC(C)C=O
active: [1] 61.9 µM and 34.9 µM
not listed: [5] | [11]
inactive: all other assays above

Oc1cccc2c(O)cccc12
active: [1] 27.1 µM | [11] 11.1 µM
not listed: [5] | [13] | [19] | [20]
inactive: all other assays above

C=CC(=C)CC/C=C(\C)CCC=C(C)C
active: [1] 3.39 µM | [17] 6.84 µM
not listed: [13] | [15] | [16] | [18] | [20]
inactive: all other assays above
